Data published in article PMC4336329 (PLoS ONE, 2015).
The whole screen tested about 310,000 compounds, of which about 14,000 (4.5%) showed an effect of 50% or more. Effects have a minus sign here. Shown is part of a subset that was picked to be rich in strong results.

target: human ether-à-go-go-related gene (hERG) potassium channel (human, UniProt Q12809); assay: primary screen, population patch clamp on CHO cells stably expressing hERG; higher = less effect of the substance
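Further: peak tail current of the secondary pulse compared with the same well before compound.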

Sequence of human ether-à-go-go-related gene (hERG) potassium channel (Q12809 whole entry, looked up): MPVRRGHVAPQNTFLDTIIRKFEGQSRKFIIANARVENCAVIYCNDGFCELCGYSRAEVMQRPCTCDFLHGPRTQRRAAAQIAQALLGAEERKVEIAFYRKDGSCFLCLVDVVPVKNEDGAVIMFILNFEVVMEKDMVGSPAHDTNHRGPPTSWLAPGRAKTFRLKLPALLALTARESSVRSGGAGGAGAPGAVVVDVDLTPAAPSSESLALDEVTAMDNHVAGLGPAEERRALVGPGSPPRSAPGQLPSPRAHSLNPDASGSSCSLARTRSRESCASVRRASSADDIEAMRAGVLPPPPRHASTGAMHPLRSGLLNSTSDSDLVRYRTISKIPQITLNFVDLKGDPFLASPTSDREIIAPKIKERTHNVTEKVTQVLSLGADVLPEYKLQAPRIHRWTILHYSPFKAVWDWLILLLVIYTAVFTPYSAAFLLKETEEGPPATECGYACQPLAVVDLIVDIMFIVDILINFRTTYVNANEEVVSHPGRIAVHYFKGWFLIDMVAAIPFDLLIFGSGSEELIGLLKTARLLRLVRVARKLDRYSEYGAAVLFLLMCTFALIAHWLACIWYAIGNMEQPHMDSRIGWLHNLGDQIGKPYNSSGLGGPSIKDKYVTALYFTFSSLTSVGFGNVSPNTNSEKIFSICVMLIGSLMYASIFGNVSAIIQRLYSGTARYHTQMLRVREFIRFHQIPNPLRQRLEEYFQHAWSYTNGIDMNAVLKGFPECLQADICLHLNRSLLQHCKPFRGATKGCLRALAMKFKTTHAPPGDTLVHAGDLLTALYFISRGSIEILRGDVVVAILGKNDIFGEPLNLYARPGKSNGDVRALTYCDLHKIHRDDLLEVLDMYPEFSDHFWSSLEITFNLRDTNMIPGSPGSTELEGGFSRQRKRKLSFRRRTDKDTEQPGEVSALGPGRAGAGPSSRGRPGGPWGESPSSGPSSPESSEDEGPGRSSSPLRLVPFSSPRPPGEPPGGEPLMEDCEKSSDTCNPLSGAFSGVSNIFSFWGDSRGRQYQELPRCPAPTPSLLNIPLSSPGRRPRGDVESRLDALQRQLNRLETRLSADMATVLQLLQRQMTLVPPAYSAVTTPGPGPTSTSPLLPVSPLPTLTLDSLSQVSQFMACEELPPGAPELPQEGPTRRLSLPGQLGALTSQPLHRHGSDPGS

Structure (SMILES)	hERG current change (%, negative = inhibition) at 10uM
CCCCNC(=S)N(C)/N=C/c1ccc(OCC(=O)Nc2ccc(OC)cc2)c(OC)c1	-4.23%
Cc1ccc(NC(=O)CSc2nnc3ccc(-c4cccnc4)nn23)cc1	-49.3%
CC(C)(C)N1CC(OC(N)=O)C1	21%
Cc1ccc(CN2C(=O)c3ccccc3Sc3ccc(C(=O)NCCCN4CCOCC4)cc32)cc1	-2.12%
Cc1ccccc1Oc1cc(-n2ncc(Cl)c(Cl)c2=O)ncn1	6.67%
CN1CCN(C(=O)c2cc3sc4ccccc4c3s2)CC1	-15.5%
O=S(=O)(c1ccccc1)N1CCC(n2cnc3ccccc32)CC1	-64%
CCOC(=O)c1cnc2c(cnn2C)c1NCCCn1ccnc1	-35.9%
CCN1CCN(C2=C(NS(=O)(=O)c3ccc(NC(C)=O)cc3)C(=O)c3ccccc3C2=O)CC1	7.39%
CC(C)N(CCNC(=O)COc1ccc2oc3c(c2c1)CCCC3)C(C)C	-73.3%
O=C(c1ccc(CNS(=O)(=O)c2ccccc2)cc1)N1CCC2(CC1)OCCO2	-4.16%
CC(C)(Cc1cc(CC(C)(C)C(=O)O)cc(C(C)(C)C)c1)C(=O)O	10.4%
Cn1c(NCc2cccs2)nc2ccccc21	-11.1%
O=C(O)c1cnc(-c2ccccc2)nc1Sc1cccc(Cl)c1	26.7%
CC1(C)CC(N2CCCCC2)=CC(=[N+]2CCCCC2)C1.[I-]	8.09%
O=C1CCCC(=O)C1=C1SCCCS1	-5.96%
CC(=O)N1CCN(c2ccccc2NC(=O)c2cccc3c(Cl)cccc23)CC1	-19.2%
Cc1cc(N2CCN(S(=O)(=O)Cc3ccccc3)CC2)n2ncnc2n1	-46.1%
O=C(COc1cccc2c1CCN(Cc1ccccc1)C2=O)N1CCCCC1	-15%
O=C(OCc1ccc([N+](=O)[O-])cc1)C1CCN(S(=O)(=O)c2ccccc2)CC1	-37.3%
CN1CCN(C(=O)CCn2c(=O)c3cccn3c3cccnc32)CC1	8.62%
O=C(NCCCn1ccnc1)c1noc2c1CCCC2	-41.8%
O=C(CN1CCN(CC(=O)Nc2cccc(F)c2)CC1)NCC1(N2CCOCC2)CCCCC1	-27%

Structure (SMILES)	hERG current change (%, negative = inhibition) at 10uM
COc1ccc(CN2CCNCC2)c(OC)c1OC	9.67%
CN1C(=O)NC(c2ccc(O)cc2)C2=C1CN(c1cccc3ccccc13)C2=O (centres unmarked)	-11.8%
COc1ccc(NC(=O)CN2CCN(C(=O)c3ccco3)CC2)c(OC)c1	-37.4%
Cc1cc(C(=O)Nc2ccc(C(=O)O)cc2)c(C)o1	23.9%
CCC(=NCCCN1CCOCC1)c1c(O)n(-c2ccccc2C)c(=O)[nH]c1=O	8.28%
O=C(O)c1cc(=O)c2cc(Cl)ccc2o1	17.3%
COc1ccccc1NS(=O)(=O)c1cccc(C(=O)NCc2ccccn2)c1	13.2%
CCCOc1ccc(-c2nc(N3CCN(CC)CC3)c3ccccc3n2)cc1	-17.3%
Cc1ccc(C(=O)N(Cc2cccs2)C2CCS(=O)(=O)C2)cc1 (centres unmarked)	0.98%
O=c1c2[nH]c3ccc(Cl)cc3c2ncn1CCN1CCCCC1	-68%
O=C1CN(C(=O)COc2ccc([N+](=O)[O-])cc2Cl)c2ccccc2N1	-61.2%
O=C(NC(=S)NCCO)c1sc2ccccc2c1Cl	-0.142%
CN(C)S(=O)(=O)c1ccc(C(=O)Nc2ccc3c(c2)CCC3)cc1	-52%
CC(=O)N1CCc2cc(S(=O)(=O)NC(CC(C)C)C(=O)N3CCn4c3nc3ccccc34)ccc21 (centres unmarked)	-60%
CCCCCC(=O)N1CCN(S(=O)(=O)c2ccc3c(c2)OCCCO3)CC1	-18.7%
CCc1ccc(OCC(=O)N/N=C(\C)c2ccc3c(c2)OCCO3)cc1	-21.5%
CCOC(=O)CNC(=O)c1sc2ncnc(N3CCc4ccccc4C3)c2c1C	-36.6%
O=C(CN1CCN(c2ccc(F)cc2)CC1)Nc1ccc2c(c1)OCCO2	4%
O=C(Nc1ccc(-n2ccnc2P(=O)(O)c2ccccc2)cc1)c1ccccc1Br	-14.9%
Cc1cccc(-n2c(C)cc(/C=N/n3cnnc3)c2C)c1	-0.869%
CCOC(=O)N1CCN(C(=O)c2ccc(OC(C)=O)cc2)CC1	16%
CCn1c(SCC(=O)Nc2ccccc2F)nnc1-c1cnccn1	-34.9%
Cc1nn(Cc2ccc(F)cc2Cl)c(C)c1[N+](=O)[O-]	-1.01%

Structure (SMILES)	hERG current change (%, negative = inhibition) at 10uM
O=C(Nc1cccc(Cl)c1)N1CCOCC1	20%
Cc1ccc(-c2cc(C(=O)Nc3c(C)n(C)n(-c4ccccc4)c3=O)no2)cc1	-25.3%
COc1cccc(NC(=O)C2C3C=CC(C3)C2C(=O)O)c1 (centres unmarked)	8.61%
O=C1CCCC2=C1C(c1ccccc1)n1c(s/c(=C/c3cccc(F)c3)c1=O)=N2 (centres unmarked)	16%
O=C1Cc2cc(S(=O)(=O)NCc3ccccc3Cl)cc3c2N1CCC3	6.14%
COc1ccc(CC(=O)NCC2CCCN(Cc3cccc(C(F)(F)F)c3)C2)cc1 (centres unmarked)	-28%
CCOc1ccc(NC2=C(Cl)C(=O)N(Cc3ccccc3)C2=O)cc1	-0.258%
CN1C2CCC1CC(OC(c1ccccc1)c1ccccc1N)C2 (centres unmarked)	-68.5%
Cc1cc(N2CCCC2)nc2c(C)cccc12	-21.6%
CN(Cc1nccn1C)C(=O)C1CCC(=O)N(CCc2ccc(Cl)cc2)C1 (centres unmarked)	-53.8%
Cc1ccc(CS(=O)Cc2ccc(C(=O)N3CCN(c4ccccn4)CC3)o2)cc1 (centres unmarked)	-10.1%
O=C(CSc1nc2c(sc3ccccc32)c(=O)n1CCCN1CCOCC1)NC1CCCC1	-64.7%
COc1cc(/C=C/C(=O)Nc2cc(S(=O)(=O)N3CCOCC3)ccc2N2CCCC2)cc(OC)c1OC	24%
CCn1c(CNC(=O)c2ccco2)nnc1SCC(=O)Nc1cc(F)ccc1C	-0.0602%
Br.COc1ccccc1NS(=O)(=O)c1cc(N2Cc3ccccc3C2=N)ccc1N1CCOCC1	-73.3%
CCN1CCN(c2ccc(NC(=O)c3ccc4c(c3)OCO4)cc2)CC1	-54.5%
COc1c2c(nc3occc13)C(CC=C(C)C)(OC)C(O)CC2 (centres unmarked)	5.5%
COc1cccc(OCC(O)CN2CCN(c3ccc(Cl)cc3)CC2)c1 (centres unmarked)	-71.9%
Cc1ccc(/C=C/C(=O)NCCCN2CCN(CCCNC(=O)/C=C/c3ccc(C)o3)CC2)o1	-78.3%
CCC(C)NCCCOc1ccc(Cl)cc1C(C)(C)C.O=C(O)C(=O)O (centres unmarked)	-8.48%
COc1ccccc1N1CCN(CC(=O)Nc2ccc(C)c(F)c2)CC1	-23.1%
COc1ccccc1CN1CC(C(=O)N2CCN(c3ccc(F)cc3)CC2)CC1=O (centres unmarked)	-43%
O=C1C(=O)N(CCN2CCOCC2)C(c2ccncc2)/C1=C(/O)c1ccc2c(c1)OCO2 (centres unmarked)	8.87%

Structure (SMILES)	hERG current change (%, negative = inhibition) at 10uM
CCn1cc(CN2CCC(C(=O)Nc3ccc(Oc4ccccc4)nc3)CC2)cn1	-30.3%
O=C(c1sc2cccc(Cl)c2c1Cl)N1CCN(CCc2ccccn2)CC1	-28.9%
C=CCSC1=C(C#N)C2(CCCCC2)C(C#N)C(=O)N1 (centres unmarked)	-3.87%
O=C(OCC1OC(Oc2ccc(O)cc2)C(O)C(O)C1O)c1ccccc1 (centres unmarked)	14.5%
CC(=O)OC1CC2(C)C(=O)CCC2C2CCc3cc(O)ccc3C12 (centres unmarked)	1.59%
O=C1CN(C(=O)COc2ccc(Cl)cc2Cl)c2ccccc2N1	14.2%
O=C(O)C(=O)O.c1cncc(CNCCc2ccc3c(c2)OCO3)c1	8.84%
COc1ccc(-c2noc(C3CCCN(C(=O)c4ccc(F)cc4)C3)n2)cc1 (centres unmarked)	-35.3%
O=C(COc1ccc2ccccc2c1)Nc1ccc2c3c(cccc13)CC2	3.91%
CCN(CC)CCSc1nnc2c3cc(C)ccc3n(Cc3ccccc3)c2n1	-79.1%
CC(NC(=O)Nc1ccc(Cl)cc1)C1CCCO1 (centres unmarked)	7.05%
CS(=O)(=O)N1CCN(c2nc(-c3ccc(F)cc3)cs2)CC1	-77.2%
COc1cc(NC(=O)c2cc3ccccc3o2)c(OC)cc1Br	5.55%
Cn1c(=O)c2ccccc2n(CC(=O)NC2CCCC2)c1=O	9.82%
NC(=O)CC(NC(=O)Cc1ccc(Cl)cc1)c1ccc(NC2CCN(Cc3ccccc3)CC2)c([N+](=O)[O-])c1 (centres unmarked)	-18.5%
Nc1nc(COC(=O)CCC(=O)c2ccc(Cl)cc2)nc(Nc2ccccc2)n1	6.39%
Cn1c(=O)c(=O)n(C)c2cc(N3CCCC3)c(NS(=O)(=O)c3ccc(Cl)cc3)cc21	-44.3%
O=C(CCNS(=O)(=O)c1cccs1)N1CCN(c2cccc(Cl)c2)CC1	-10.3%
Cc1cc(F)ccc1S(=O)(=O)N1CCCCC1CCNC(=O)C(=O)NCc1ccccn1 (centres unmarked)	-61.4%
COc1cccc(CN2CCN(Cc3ccc(O)c(OC)c3)CC2CCO)c1 (centres unmarked)	-5.76%
Cc1ccc2nc(N3CCN(C(=O)c4ccco4)CC3)sc2c1	-32%
COc1ccc(OC)c(CNc2nc3ccccc3n2CCN2CCCCC2)c1	-72.4%
COc1ccc(CN(C)CC(=O)N(C)CC(=O)Nc2ccccc2Br)cc1F	-39.1%
